Drawing on PubChem BioAssay AID463173 (ICCB-Longwood Screening Facility, Harvard Medical School, 2010), this text covers survival for 89 compounds.

In all, about 52,000 compounds went through this assay and about 1,700 (3.3%) were called active. The sample holds actives, similar compounds and a random draw of the others, so the mix is not that of the screen. Unmarked numbers belong to inactive results. No stated cut-off is given here; in the data, active means survival mostly below about 52% (no sharp cut-off); inactive means mostly above about 56%.

This experiment deals with Wild type. Description: growth inhibition of S. aureus wild type versus tarO mutant, primary screen, teichoic acid synthesis inhibitors, RN4220, OD600 (AID 463173). Particulars: S. aureus RN4220 wild type/DeltatarO growth, OD600, 18 h, hits give low values, screened at 18.75 µg/mL (by protocol).
Consider `COC(=O)c1ccc([C@H]2Nc3ccc(S(=O)(=O)Nc4ccc(F)cc4)cc3[C@H]3C=CC[C@H]32)cc1`, for which the survival is 69%.
Regarding `CCN(C(=O)CSc1nc(-c2ccccc2)no1)c1cccc(C)c1`, the survival was -2% (active).
Next, `COC(=O)CCN(c1ccccc1)S(=O)(=O)c1cc(-c2cc(C)no2)ccc1OC`: 90%; `CCc1cc(=O)[nH]c(SCc2nc(-c3cccc(Cl)c3)no2)n1`: 22%; `COc1ccc(N2CCN(c3oc(/C=C/c4ccc(F)cc4)nc3C#N)CC2)cc1`: 84%.
Then `CC1(C)OC(c2ccccc2)CC1=O` (centres undefined), with 98%; and `Cc1cccc(N2CCN(c3cc(C)nc4c(-c5ccc(Cl)cc5)c(C)nn34)CC2C)c1` (centres undefined), with 74%.
As to `COc1ccccc1CCNC(=O)c1ccc2c(c1)c(C)c(C)n2Cc1ccc(Cl)cc1`, the survival is 77%.
Next, `Cc1ccc(NC(=O)C(=O)NCC(c2ccc3c(c2)OCO3)N2CCOCC2)cc1C` (centres undefined): 45%; `Cc1cccc(N2CCN(C(=O)c3ccc4c(Cl)c5c(nc4c3)CCCC5)CC2)c1C`: 88%.
Regarding `Cc1ccc(CCNC(=O)c2ccc(CSCc3ccc(C)cc3)o2)cc1`, the survival was 65%.
Take `Cc1ccc(S(=O)(=O)N2CCCc3cc(NC(=O)c4ccc(C(F)(F)F)cc4)ccc32)cc1`: the survival is 110%.
Take `Cc1ccc(CN2CCCN(CC(=O)Nc3ccc(C)cc3C)S2(=O)=O)cc1`: the survival was 85%.
In the case of `COc1ccc(C(C)=O)cc1CSc1nc(NCc2ccc(Cl)cc2)c2ccccc2n1`, the survival is 0% (active).
Regarding `COC(=O)c1ccc(NC(=O)CC2C(=O)N(c3ccccc3)C(=O)N2Cc2ccc(F)cc2)cc1` (centres undefined), the survival is 14% (active).
Consider `O=C(Nc1cc(-c2nc3ccccc3o2)ccc1Cl)c1ccc(Br)o1`, for which the survival was 65%.
Consider `Cc1nn2c(C)c(C(=O)NCCc3ccccc3)cnc2c1-c1ccccc1`, for which the survival is 55%.
As to `Clc1ccc(C(c2ccccc2)c2c[nH]c3ccccc23)s1` (centres undefined), the survival is 4% (active).
As for `NNC(=O)CCC(=O)Nc1ccccc1`, the survival is 112%.
Next, `CCC12C=CCN3CCC4(c5ccc(OC)cc5NC4C(O)(C(=O)OC)C1OC(C)=O)C32` (centres undefined): 100%; `Cc1ccccc1Cn1c(-c2cccs2)nc2ccccc21`: 26% (active).
In the case of `CCOC(=O)c1c(C)oc2ncnc(Nc3ccc(OCC)cc3)c12`, the survival was 72%.
Next, `O=S(=O)(c1ccccc1)c1nc(-c2ccc(Cl)cc2Cl)oc1N1CCCCC1`: 57%; `CCN(Cc1ccccc1)Cc1c(O)ccc2c(=O)c(-c3ccccc3Cl)coc12`: 73%.
Next, `Cc1cccc(Cn2c(CN3CCC(C(=O)NCCc4ccccc4)CC3)cc3ccccc32)c1`: 128%.
Then `O=C(Nc1noc2ccccc12)c1ccc(F)cc1`, with 78%; and `CC1CCN(C(c2ccccc2)c2sc3nc(-c4ccco4)nn3c2O)CC1` (centres undefined), with 68%; and `Cc1ccc(NC(=O)c2cc(C)nc3c2c(C)nn3-c2cccc(Cl)c2C)c(C)c1`, with -6% (active).
Consider `O=C(CSCc1cc(=O)c2ccccc2[nH]1)Nc1cccc(C(F)(F)F)c1`, for which the survival was 124%.
Then `CSc1nnc(COc2ccc(Cl)cc2)n1C`, with 101%.
Then `N#Cc1ccccc1CSc1nnc(-c2ccc(Br)cc2)o1`, with 73%; and `CCOC(=O)CSc1nc2sc3c(c2c(=O)n1-c1ccccc1)CCC(C(C)(C)C)C3` (centres undefined), with 70%; and `COc1ccc(C)cc1NC(=O)N1CCN(c2cc(-c3noc(C)n3)ccc2C)CC1`, with 85%.
`Cc1ccc(Cl)cc1N1CCN(CCCNC(=O)c2nnc(Cc3cccc(Cl)c3)o2)CC1`: the survival is 12% (active).
Take `CCOc1ccccc1Nc1cc(-c2ccccc2)nc(C)n1`: the survival is 78%.
Turning to `Cc1ccc(/C=C(\C#N)c2nc(-c3ccc(-c4ccccc4)cc3)cs2)cc1`, the survival was 83%.
Next, `COCCc1nn2c(=O)cc(COC(=O)COc3ccccc3C)nc2s1`: 80%; `CCCCOC(=O)c1cccc(NC(=O)c2cc3ccccc3o2)c1`: 0% (active); `COc1ccccc1N1CCN(c2nc(-c3ccc(C)cc3)nc3ccccc23)CC1`: 72%.
As for `O=C(NCc1ccccc1)NC1COc2ccccc2C1` (centres undefined), the survival was 82%.
For `CC(C)c1ccc(Nc2c(-c3ccsc3)nc3ccc(Cl)cn23)cc1`, the survival was 95%.
Then `COc1ccc(N2CCN(c3ccc(-c4nc(-c5ccccc5C)no4)cc3[N+](=O)[O-])CC2)cc1`, with 88%.
As for `CCN1CCN(c2c(S(=O)(=O)c3ccc(OC)cc3)cnc3cc(OC)c(OC)cc23)CC1`, the survival is 77%.
Turning to `CCC(=O)Nc1ccc(CC)cc1-c1nc2ccccc2n(CC(=O)Nc2ccccc2C)c1=O`, the survival was 88%.
Then `COc1ccc(CNC(=O)C2CCN(S(=O)(=O)c3c(C)noc3/C=C/c3ccccc3F)CC2)cc1`, with 94%; and `Cn1c(=O)c2c(nc(NCCc3ccccc3)n2Cc2ccc(Cl)cc2)n(C)c1=O`, with 74%; and `Cc1sc2c(c1C)c(=O)n(CCc1ccccc1)c(=O)n2Cc1ccc(C(C)(C)C)cc1`, with 85%.
Then `CCOc1ccccc1N1CC(c2nc3ccccc3n2CCCCOc2ccccc2)CC1=O` (centres undefined), with 73%.
Turning to `COc1ccccc1N1CCN(c2ncc3c(n2)CCN(Cc2ccccc2F)C3)CC1`, the survival was 67%.
Then `Cc1ccc(S(=O)(=O)c2c(O)cc(C)c(NS(=O)(=O)c3ccc(Cl)cc3)c2C)cc1`, with 105%; and `COc1cccc(Nc2sc(C(=O)c3ccc(Cl)cc3)c(N)c2C(=O)NCc2ccc(C)cc2)c1`, with 76%.
Take `Fc1ccc(-c2cc(C(F)(F)F)nc(NCc3ccccc3)n2)cc1`: the survival is 93%.
`O=C(Nc1ccc2nc(SCC(=O)N3CCCC3)sc2c1)c1ccc(F)cc1`: the survival was 87%.
Take `O=C(c1cccs1)c1cn(CCOc2ccc(Cl)cc2)c2ccccc12`: the survival was 80%.
As for `Cc1cccc(Cn2nc(C)n3c(cc4cc(C)ccc43)c2=O)c1`, the survival is 79%.
Next, `O=C(COc1ccc(Cl)cc1Cl)Nc1ccc(C(=O)OC2CCCCC2)cc1`: 78%.
Next, `Cc1ccc(CNC(=O)C2CCN(S(=O)(=O)N3CCC(C)CC3)CC2)cc1`: 77%.
Regarding `CCOc1ccc(-n2c(=O)c3c(C)c(C)sc3n(Cc3ccccc3C)c2=O)cc1`, the survival is 89%.
As to `Cc1ccc(NC(=O)Nc2nnc(N3CCCCC3)s2)c(C)c1`, the survival is 97%.
Next, `N#CSc1ccc2nc(N)sc2c1`: 93%.
Then `CCN(C(=O)c1cc2cc3ccc(OC)cc3nc2o1)c1cccc(C)c1`, with 0% (active).
Next, `COc1ccccc1Nc1cc(C)nc2nc(-c3ccccc3)nn12`: 14% (active).
Take `CC(=O)c1cccc(NC(=O)CN2C(=O)CCc3cc(S(=O)(=O)N4CCCCC4)ccc32)c1`: the survival was 82%.
In the case of `Cn1c(=O)c2c(-c3ccccc3)n3c(c2n(C)c1=O)C(c1ccccc1[N+](=O)[O-])Nc1ccccc1-3` (centres undefined), the survival is 76%.
Next, `Cc1cc(C)cc(Oc2nc3c(C)cccn3c(=O)c2/C=C(\C#N)c2nc3ccccc3[nH]2)c1`: 69%; `CCOC(=O)c1cnc2ccc(OCC)cc2c1N1CCN(c2cccc(Cl)c2)CC1`: -9% (active); `O=C(NCc1ccccc1)C(=O)NCC(c1cccnc1)N1CCN(c2ccccc2)CC1` (centres undefined): 82%.
For the compound `CCc1ccc(CNC(=O)c2cc3c(s2)-c2ccccc2OC3)cc1`, the survival is 95%.
Then `COc1ccccc1CNC(=O)CCC1N=C2c3ccccc3N=C(SCc3cccc(Cl)c3)N2C1=O` (centres undefined), with 82%; and `CC(C)CCOc1ccccc1Cn1c(=O)sc2ccccc21`, with -1% (active).
Then `Cc1ccc(C(=O)Nc2nc(-c3nnn(-c4cccc(C(F)(F)F)c4)c3C)ns2)cc1`, with 75%; and `Clc1ccccc1Cn1c(-c2cccs2)nc2ccccc21`, with -3% (active).
Then `CCOC(=O)c1cccc(NC(=O)c2cc3c(-c4cccc(OC)c4)nn(C)c3s2)c1`, with 65%; and `CC(=O)c1cccc(NC(=O)CSc2nc3ccccc3nc2Cc2ccc(F)cc2)c1`, with 73%.
As for `COC(=O)c1sc(-c2ccccc2)cc1NC(=O)Nc1ccc(F)cc1`, the survival was 13% (active).
`O=C(CCc1ccccc1)NC1CC(=O)N(c2ccccc2)C1` (centres undefined): the survival was 78%.
Then `Cc1ccc2oc3c(c(=O)c2c1)C(c1cccc(O)c1)N(Cc1ccccc1Cl)C3=O` (centres undefined), with 82%; and `O=c1c2ccccc2n(Cc2cccc(Cl)c2)c(=O)n1CCc1ccccc1`, with 39% (active); and `Cc1ccc2nc(/C(C#N)=C/c3cccc(Br)c3)[nH]c2c1`, with -11% (active).
Then `Cc1cc(C)n(-c2nc3ccccc3nc2Nc2ccc(Cl)cc2Cl)n1`, with 86%; and `CCOc1ccc(CNC(=O)CCC(=O)N2Cc3ccccc3Oc3ncccc32)cc1`, with 0% (active); and `Cc1ccc(-c2nc(CS(=O)CC(=O)N3CCN(c4ccccc4)CC3)c(C)o2)cc1` (centres undefined), with 88%.
Then `CCC(Sc1ncc(S(=O)(=O)c2ccc(Cl)cc2)c(=O)[nH]1)C(=O)Nc1ccc(OC)cc1` (centres undefined), with 96%.
Consider `CC(C)CCN(Cc1ccco1)C(=O)c1cc2c(s1)-c1ccccc1OC2`, for which the survival was 7% (active).
Next, `CCc1ccccc1NC(=O)Nc1cc(C(=O)NCc2ccc(OC)cc2)ccc1N1CCCC1`: 128%.
Next, `Cc1cn2c(=O)cc(COC(=O)COc3ccc(C)c(C)c3)nc2s1`: 63%.
As for `COc1ccc(NC(=O)c2sc3nc(C)c(C(=O)Nc4ccc(Cl)cc4)c(-c4ccc(Br)cc4)c3c2N)cc1`, the survival was 75%.
`Cc1ccc2onc(CC(=O)Nc3cccc(C(F)(F)F)c3)c2c1`: the survival was 92%.
`Cc1cc(C)n(-c2nc3cc(Cl)ccc3nc2Nc2ccc(C)c(F)c2)n1`: the survival is 86%.
